Only a selection was taken, and hits are over-represented in it overall.
Tg IFNy HTS: blocks Toxoplasma gondii growth in the presence of IFN-gamma | Toxoplasma gondii growth in IFN-gamma-treated host cells; stronger effect = lower value | activity change, negative = inhibition, % (no concentration beside the values) | hit rate 3.8% among 69,000 | AID 1259416; in the data active = activity change below about -70%, passing the limit was not always enough;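 also: host cells are HeLa cells infected with Toxoplasma gondii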
The depositor's hits bear a star; i = inactive.

SMILES	Tg IFNy HTS
c1cc(CN2CCC(c3ccnc(-c4ccncc4)c3)C2)n(-c2nccs2)c1 (stereo not drawn)	-50
O=C(Nc1ccc2c3c(cccc13)CC2)c1cccnc1Cl	32
CN1[C@@H]2CC[C@H]1CC(OC(=O)c1c[nH]c3ccccc13)C2 (stereo partly drawn)	-5
CCN1CCN(CCCNC(=O)C2=C(C)C(=O)OC23CCN(C(C)=O)CC3)CC1	57
COc1ccc(NC(=O)c2nnn(Cc3nc(-c4cccc(Cl)c4)oc3C)c2C)cc1	-110*
CCc1ccc(NC(=O)CN2C(=O)CCc3cc(S(=O)(=O)N4CCC(C)CC4)ccc32)cc1	-77*
Cc1ccc(-c2cc(-c3ccccc3)c3c(n2)-c2ccccc2CCC3)cc1	10
Cc1nc(-c2ccc(F)cc2)sc1CCNC(=O)C(=O)Nc1cccc(Cl)c1C	-6
Cc1cnc(N2CCC3(CC2)CC(N(C)Cc2ccncc2)CO3)nc1 (stereo not drawn)	4
CCC(=O)Oc1ccc(C(=O)Nc2ccc([N+](=O)[O-])cc2)cc1	110
O=C(O)c1cccc2c1C(=O)N(Cc1cccs1)C2	44
COc1ccc(-c2ccnc(SC)n2)cc1	-82*
O=C(c1cc(=O)n(-c2ccccc2)[nH]1)N1CCCC(Nc2ccc(F)cc2)C1 (stereo not drawn)	354
COc1ccc(S(=O)(=O)Nc2ccc3c(c2)C(=O)N([C@H](C)CO)C[C@@H](C)[C@H](CN(C)S(=O)(=O)c2ccc(Cl)cc2)OCCCC[C@H](C)O3)cc1	-113*
Cc1ccccc1NC(=O)c1ccc2ccc(N3CCN(C)CC3)n2c1	-2
CC(C)OC(=O)c1ccc(NC(=O)c2cncc(Br)c2)cc1	40
CSc1ccc(CN2CCN(C3CCN(C(C)C)CC3)C(CCO)C2)cc1 (stereo not drawn)	-5
COc1c(C)c2c(c(O)c1C/C=C(\C)CCC(=O)OCCN1CCOCC1)C(=O)OC2	-76*
CCC(Oc1ccccc1)c1nc(CC2CCN(C)CC2)no1 (stereo not drawn)	-30
CN(C)c1nc(-c2ccccc2)nc2c1CCN(c1cnccn1)CC2	-12
O=C(C1CCC1)N1CCc2c([nH]c3ccccc23)C1c1ccc(Cl)cc1 (stereo not drawn)	-40
COc1ccc(-n2cccn2)c(C2CC(=O)Nc3cc(O)c(C)cc32)c1 (stereo not drawn)	2
CC[C@@H]1C(=O)N(C)c2cnc(Nc3ccc(C(=O)NC4CCC(N5CCN(CC6CC6)CC5)CC4)cc3OC)nc2N1C(C)C (stereo partly drawn)	-68
CCOc1ccccc1Nc1nc(-c2nnc(-c3cccc(C)c3)o2)nc2ccccc12	-51
C=C1SC(=Nc2ccccc2Cl)N(C(=O)c2sc3ccccc3c2Cl)C1(C)C	-28
SMILES	Tg IFNy HTS
COc1c(C)cnc(CN(C)C(=O)c2cc(C(C)C)nn2C)c1C	-3
NC(=O)c1sc(-c2ccsc2)cc1NC(=O)c1cccs1	-42
Cc1cccc(C(=O)Nc2c(C(=O)N3CCN(c4ccccn4)CC3)[nH]c3ccc(C)cc23)c1	2
Cc1cccnc1CN(C)C(=O)c1cccc(C#CC(C)(C)O)c1	0
Cc1nc2nnc3ccc(C(=O)N(C)C)cc3c2n1-c1ccccc1	-3
CC(C)N1CCO[C@H]2CCN(C(=O)c3cn(C)cn3)C[C@H]21	-4
O=C(O)CS(=O)(=O)/C=C/c1ccccc1	-4
CCC(Sc1ncc(-c2ccccc2)nn1)C(=O)Nc1sc2c(c1C#N)CCCC2 (stereo not drawn)	150
Cc1cc(C)c(Cn2nc(C(C)(C)C)cc2C(=O)Nc2ccc3c(c2)OCO3)c(C)c1	-99*
O=C(CN1C(=O)CCc2cc(S(=O)(=O)N3CCCC3)ccc21)Nc1ccc2c(c1)OCCO2	17
Cc1[nH]c(=O)[nH]c(=O)c1-c1ccc(C(C)N2CCCC2)cc1 (stereo not drawn)	-1
CN(C)CCNC(=O)c1cc(-c2cnc(-c3ccnn3C)nc2)cn1C	71
Cc1cc(CC(C)CC(C)(C)C)n(O)c(=O)c1 (stereo not drawn)	-68
COc1ccc(-c2nc3c(s2)CN(C(=O)Nc2ccc(C)c(C)c2)CC3)cc1OC	-83*
CCOc1ccc(NC(=O)N2CCC3(CC2)c2cccn2-c2ccc(C)cc2N3CC)cc1	156
CCOc1ccc(CNC(=O)c2nc(Nc3ccc(F)cc3)c3ccccc3n2)cc1	6
Cc1cccc(CN2Cc3ccnn3CC(COCCN(C)C)C2)n1 (stereo not drawn)	4
Cc1ccc(NC(=O)Cn2ncc3c(N4CCCCCC4)ncnc32)cc1F	-101*
O=C(Nc1ccc(Cl)cc1)c1nc(Nc2ccccc2)c2ccccc2n1	96
Cc1nc(-c2ccc(F)cc2)sc1CCNC(=O)c1ccccc1	-26
O=C1c2ccc3c4c(ccc(c24)C(=O)N1c1ccccn1)C(=O)N(c1ccccn1)C3=O	-90*
Cc1nc(C)c(S(=O)(=O)NCc2ccc(-c3cccs3)cc2)s1	-9
Cc1ccc(Nc2nc(C(=O)NC3CCCCCC3)nc3ccccc23)cc1	-75*
Cc1cnc(C(=O)N2CCCn3c(nc(CN(C)C)cc3=O)C2)cn1	5
CCN1c2cc(C)ccc2-n2cccc2C12CCN(C(=O)Nc1cccc(Br)c1)CC2	-84*
SMILES	Tg IFNy HTS
CCCc1cc(C(=O)NCCCN2CCCC2=O)n[nH]1	-23
Cc1ccc(Sc2cccc3nc(N)nc(N)c23)cc1	-108*
CCC(=O)N1CCc2c([nH]c3ccccc23)C12C(=O)N(C)c1ccc(Br)cc12 (stereo not drawn)	109
COc1ccc(C2(CNCc3cc(-c4ccc(Cl)cc4)c[nH]c3=O)CCOCC2)cc1	311
O=C(NCCc1csc(-c2ccccc2)n1)[C@H]1CCCN1S(=O)(=O)c1cccc(F)c1	-47
Cc1ccc(C(=O)Nc2ccc(CN3CCN(C)CC3)c(C(F)(F)F)c2)cc1C#Cc1cnc2[nH]ncc2c1	-80*
CCOC(=O)c1cccnc1-c1cccc(NC(C)=O)c1	13
O=C(NC1CC1)N1CCC2(CC(Nc3ncccc3F)CO2)C1 (stereo not drawn)	-4
CC(C)CCNC(=O)Cn1c(=O)c(S(=O)(=O)c2ccccc2)cc2ccccc21	2
CC(C)(N)C(=O)N1CCCC(c2cc(Nc3cccc(F)c3)nc(-c3cccnc3)n2)C1 (stereo not drawn)	-82*
O=C(CS(=O)(=O)Cc1ccccc1)NCc1ccc2c(c1)OCO2	-3
CCC(=O)N1CCC2(CCOCC2COc2ccccn2)CC1 (stereo not drawn)	0
Cc1ccc(-c2nc(Cn3nnc(C(=O)Nc4ccccc4)c3C)c(C)o2)cc1	1
Cc1ccccc1S(=O)(=O)N1CCC(c2nc(C(=O)N(C)C)c(C)o2)CC1	-25
Cc1ccc(C2c3[nH]c4ccccc4c3CCN2C(=O)c2cccs2)cc1 (stereo not drawn)	-64
Nc1nc(-c2cccnc2)nc2ccccc12	19
Nc1cccc(-c2nc3ccccc3[nH]2)c1	52
O=C1COc2ccc(S(=O)(=O)N3CCCC3c3ccccn3)cc2N1 (stereo not drawn)	0
COc1ccc(CC(=O)NC2CCC3(CCC(=O)N3)CC2)cc1 (stereo not drawn)	3
COc1nc2ccccc2cc1CN1CCCC(CNC(C)=O)C1 (stereo not drawn)	6
COc1cccc(-c2nc(Cn3nnc(C(=O)Nc4cc(C)cc(C)c4)c3C)c(C)o2)c1OC	-105*
Cc1oc(-c2ccccc2)nc1CSc1nc2c(c(=O)[nH]1)CN(Cc1ccc(Cl)cc1)CC2	-18
Cc1ccc2c(c1)C(=O)CC1(CCN(C(=O)C3CCCC3)CC1)O2	-4
CC(C)CN1CC2(CCN(C(=O)c3ccc4[nH]ccc4c3)CC2)C2(CCNC2=O)C1 (stereo not drawn)	8
